# A selection: hits, their analogues and other compounds. The true share with any hit is near 3.6%.
# Sm TGR inh: qHTS Assay for the Inhibitors of Schistosoma Mansoni Peroxiredoxins; Schistosoma mansoni thioredoxin glutathione reductase (TGR), Q962Y6; purified TGR, DTNB reduction, TNB absorbance 405 nm; Potency, µM (highest dose often 114 µM), for inactives: at the highest dose activity change, negative = inhibition, actives largely listed as inhibitors; actives 3% (n = 360,000); AID 485364, 2010; further: nearly all actives have a fitted effect of over 60% in size
#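 First, TGR (20 nM dispensed) and NADPH were mixed with compound. Second, a 15 min room-temperature incubation followed. Third, further NADPH and then DTNB were added to start the reaction. Finally, TNB absorbance was monitored kinetically.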
# AmpC inh no detg: qHTS Inhibitors of AmpC Beta-Lactamase (assay without detergent); P00811; AID 485341, 2010; AmpC nitrocefin hydrolysis, absorbance 480 nm, 0.0001% Triton; actives 0.52% (n = 330,000); Potency, µM (top dose mostly 57.1 µM), without a hit: at the highest dose activity change, negative = inhibition, actives largely listed as inhibitors;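 further: plate controls were no compound for no effect and no enzyme for full effect; nearly all actives have a fitted effect of over 20% in size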
#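 20 mM phosphate pH 7.0 + 0.01% (detergent screen) or 0.0001% Triton X-100; 5.3 nM AmpC reagent; cpd preinc 15 min RT; nitrocefin (800 uM stock) to start; A480 q20 s × 4 min; Activity was normalised to no-enzyme and no-compound control wells.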
# FBPA Giardia inh: qHTS Assay for Inhibitors of Fructose-1,6-bisphosphate Aldolase from Giardia Lamblia | AID 2451, 2010 | purified Giardia FBPA | A8B2U2 | Potency, µM (doses to about 59.6 µM), without a hit: at the highest dose activity, negative = inhibition, hits mostly inhibitors | actives 0.71% (n = 290,000); further: nearly all actives have a fitted effect of over 55% in size
# Target sequence (A8B2U2 whole entry, looked up): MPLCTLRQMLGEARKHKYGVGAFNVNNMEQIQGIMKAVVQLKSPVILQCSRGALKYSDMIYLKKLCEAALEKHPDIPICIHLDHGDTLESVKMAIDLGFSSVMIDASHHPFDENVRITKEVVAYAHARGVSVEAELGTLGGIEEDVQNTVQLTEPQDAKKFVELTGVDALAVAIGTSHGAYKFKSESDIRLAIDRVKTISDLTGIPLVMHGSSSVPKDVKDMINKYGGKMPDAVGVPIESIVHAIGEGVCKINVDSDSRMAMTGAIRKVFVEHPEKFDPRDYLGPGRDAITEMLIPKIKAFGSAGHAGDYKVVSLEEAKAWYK
#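 40 nM FBPA preincubated 10 min at RT with compound (up to 57.5 uM final), then substrate plus GAPDH/TPI/NAD/arsenate coupling and diaphorase/resazurin added. Fluorescence read after 20 min at RT, 525/598 nm.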
# AmpC inh detg: qHTS Inhibitors of AmpC Beta-Lactamase (assay with detergent). AmpC hydrolysis of nitrocefin, absorbance 480 nm, 0.01% Triton. Potency, µM (doses to about 114 µM), for inactives: at the highest dose activity change, negative = inhibition, actives largely listed as inhibitors. actives 0.041% (n = 370,000). P00811;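 further: 0% = no-compound wells and -100% = no-enzyme wells; nearly all actives have a fitted effect of over 25% in size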
#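 AmpC (5.3 nM in the dispensed reagent) in 20 mM phosphate pH 7.0 with 0.01% (detergent screen) or 0.0001% Triton X-100 was preincubated with compounds for 15 min at room temperature. Nitrocefin was then added from an 800 uM solution, and hydrolysis was followed at 480 nm.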
# Starred values were filed as active, the others as inactive; ? = inconclusive; . = no result shown. The call rests on the fitted dose curve; in most records, active means well fitted curve in the direction sought with a large enough effect; inconclusive means small, poorly fitted or top-dose-only effect, or another doubt; inactive means no such curve, though single readings can be large; an effect the other way counts as inactive or inconclusive. Unless noted, on the % scale 0 is the no-effect control and ±100 the full control effect; potency means the concentration at half of the fitted maximal effect.
SMILES,Sm TGR inh,AmpC inh no detg,FBPA Giardia inh,AmpC inh detg
NCCc1nc2cccnc2n1-c1ccccc1,3.5%,.,.,12.6%
CC(NC(=O)COC(=O)/C=C/c1ccco1)c1ccccc1 (stereo unspecified),28.2µM*,-22.2%,5.3%,-7.0%
CNC(=O)Nc1ccccc1C(=O)Nc1ccccc1,16.2%,-6.9%,2.5%,-1.5%
O=C(CCNc1cc(Cl)cc(Cl)c1)c1ccco1,?,-8.9%,0.0%,0.2%
O=[N+]([O-])c1c(NCCCO)cc(N2CCN(Cc3ccc4c(c3)OCO4)CC2)c2nonc12,-6.9%,197.7%,-3.9%,-10.1%
C[C@@H]1O[C@@H](O[C@H]2CC[C@@H](O[C@H]3[C@H](O)C[C@H](c4ccc5c(c4O)C(=O)C4=C(C5=O)[C@@]5(O)C(=O)C[C@](C)(O[C@H]6CC[C@H](O[C@H]7C=CC(=O)[C@H](C)O7)[C@H](C)O6)C[C@@]5(O)C=C4)O[C@@H]3C)O[C@H]2C)C=CC1=O,.,.,7.06µM*,.
O=C(O)CCCCCCNS(=O)(=O)c1ccccc1,5.5%,-1.8%,5.9%,-5.7%
COc1ccc(N2CC(C(=O)NCc3ccco3)CC2=O)cc1 (stereo unspecified),20µM*,-12.9%,-5.5%,-8.9%
C=C(C)CNC(=S)Nc1cccc(N)n1,2.82µM*,-47.7%,-26.6%,-0.5%
CC(=O)c1sc2nc(-c3ccco3)ccc2c1N,0.891µM*,-24.9%,?,-2.8%
Cc1ccc(/C=[N+](\[O-])c2ccc(N(C)C)cc2)c2nsnc12,28.2µM*,-7.5%,?,-11.8%
O=C(O)c1ccccc1C(=O)N1CCN(C(=O)c2ccccc2Cl)CC1,89.1µM*,-18.5%,1.1%,0.7%
CSc1ccc(C2C(C#N)=C(N)N(c3ccccc3)C3=C2C(=O)CCC3)cc1 (stereo unspecified),0.0%,-48.1%,?,?
O=C1c2ccc(Oc3cccc([N+](=O)[O-])c3)cc2C(=O)N1c1ccccn1,0.0%,-24.1%,9.1%,8.3%
C[C@H](NC(=O)c1nc[nH]c1C(=O)NCCCCCN)C(=O)OCc1ccccc1,-17.7%,-9.8%,.,-11.3%
CCCCC/C=C\C/C=C\C/C=C\C=C\[C@@H](O)CCCC(=O)O,.,.,0.0%,.
COc1cc(C(=O)NC2CCN(CC(=O)NC3CCCCC3C)CC2)cc(OC)c1OC (stereo unspecified),-1.0%,28.4%,-0.2%,-8.1%
O=C(CSc1ccc2nnc(-c3ccncc3)n2n1)NCc1ccco1,3.16µM*,-6.0%,-12.1%,0.9%
Cc1ccccc1NCc1ccc(O)c2ncccc12,0.0%,-17.9%,-5.4%,0.8%
COC(=O)c1sccc1NC(=S)N1CCC(C(N)=O)CC1,4.4%,-11.2%,0.6%,-1.6%
Cc1ccc(S(=O)(=O)/N=C2/NC(=O)/C(=C/c3ccc(Br)o3)S2)cc1,22.4µM*,-29.2%,20.8%,?
COc1cc(C2CC(c3cccs3)=NN2C(=O)CCl)ccc1OC(F)F (stereo unspecified),7.94µM*,-10.3%,-10.4%,4.0%
Cc1nnc(C)n1/N=C/c1c(O)ccc2ccccc12,28.2µM*,-27.7%,-17.0%,-6.8%
CCCCOc1ccc(/C(O)=C2/C(=O)C(=O)N(CCCOC)C2c2ccncc2)cc1 (stereo unspecified),-6.2%,-13.5%,21.1%,-5.2%
O=C(CSc1ccc2nnc(-c3ccc(F)cc3)n2n1)NCc1ccco1,44.7µM*,-5.3%,-1.6%,-2.2%
Cc1cc(O)c(C(=O)/C=C/c2cccc([N+](=O)[O-])c2)c(=O)o1,0.0%,14.1µM*,-6.6%,1.4%
N#CC(=C=[N-])c1nc2ccccc2nc1-[n+]1cccc(NC(=O)c2cccs2)c1,39.8µM*,-6.1%,-16.8%,4.1%
N#CC1=C(N)N(c2ccc(F)cc2)C2=C(C1c1ccc(O)cc1)S(=O)(=O)CC2 (stereo unspecified),1.78µM*,-39.5%,?,2.4%
COc1cc(NC(=O)Cc2cccc3ccccc23)c(C(=O)O)cc1OC,3.2%,-24.8%,-11.2%,-13.8%
COc1cccc(NC(=O)N2CCC(NC(=O)c3ccco3)CC2)c1,-1.3%,-25.9%,1.8%,3.4%

# Screening results: PubChem, National Center for Advancing Translational Sciences (NCATS)
